Assay results taken from PubChem BioAssay AID1159580 (chemical genetic matrix, 2015).
“And” between values parts separate entries of the source, which are not always exact repeats. Equal entries are not always repeated. About 2,000 (36%) of roughly 5,500 compounds were called active. Roughly 18% stayed inconclusive and do not appear here. Rule as the data show it: active = normalized growth mostly below about 0.91 (no sharp cut-off); inconclusive = no clear call, values can overlap the other calls; inactive = mostly above about 0.92. Some of the results follow.

Assay: chemical genetic growth profiling, strain panel (AID 1159580);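 also: tested at 20 µM; growth read once vehicle control cultures reached saturation at 30 °C; 1 = growth at the plate median or of vehicle wells; lower values mean less growth of the strain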
Details: growth OD

Measured: normalized growth

CN1Cc2c(N)cccc2C(c2ccccc2)C1 (centres undefined)
inactive: S. cerevisiae deletion strains, locus YJR075W, strain HOC1, hits give low values 1.01 and 0.995 | S. cerevisiae deletion strains, locus YKL009W, strain mrt4, hits give low values 1 | S. cerevisiae deletion strains, locus YKL068W, hits give low values 1 | S. cerevisiae deletion strains, locus YKL085W, strain MDH1 (second series), hits give low values 1.01 | S. cerevisiae deletion strains, locus YKL085W, strain MDH1, hits give low values 1.01 | S. cerevisiae deletion strains, locus YKL160W, strain elf1, hits give low values 1.02 | S. cerevisiae deletion strains, locus YKL190W, strain CNB1, hits give low values 1.01 | S. cerevisiae deletion strains, locus YKR001C, strain vps1, hits give low values 1 | S. cerevisiae deletion strains, locus YKR026C, strain gcn3, hits give low values 1.01 | S. cerevisiae deletion strains, locus YKR091W, strain srl3, hits give low values 1 | S. cerevisiae deletion strains, locus YLL001W, strain dnm1, hits give low values 1.01 | S. cerevisiae deletion strains, locus YLL026W, hits give low values 1.01 | S. cerevisiae deletion strains, locus YLL041C, strain sdh2, hits give low values 1.01 | S. cerevisiae deletion strains, locus YLR027C, strain aat2, hits give low values 1.02 | S. cerevisiae deletion strains, locus YLR039C, strain RIC1, hits give low values 1.03 | S. cerevisiae deletion strains, locus YLR058C, strain SHM2, hits give low values 1 | S. cerevisiae deletion strains, locus YLR102C, strain apc9, hits give low values 1.01 | S. cerevisiae deletion strains, locus YLR113W, strain HOG1, hits give low values 0.982 | S. cerevisiae deletion strains, locus YLR221C, strain rsa3, hits give low values 0.994 | S. cerevisiae deletion strains, locus YLR258W, strain gsy2, hits give low values 0.99 | S. cerevisiae deletion strains, locus YLR262C, strain YPT6 (second series), hits give low values 1.03 | S. cerevisiae deletion strains, locus YLR262C, strain YPT6, hits give low values 1.05 | S. cerevisiae deletion strains, locus YLR268W, strain sec22, hits give low values 1.02 | S. cerevisiae deletion strains, locus YLR320W, strain mms22, hits give low values 0.971 | S. cerevisiae deletion strains, locus YLR330W, strain CHS5, hits give low values 1.01 | S. cerevisiae deletion strains, locus YLR342W, strain FKS1 (second series), hits give low values 1.06 | S. cerevisiae deletion strains, locus YLR342W, strain FKS1, hits give low values 1.01 | S. cerevisiae deletion strains, locus YLR357W, strain rsc2, hits give low values 0.982 | S. cerevisiae deletion strains, locus YLR370C, strain arc18, hits give low values 1 | S. cerevisiae deletion strains, locus YLR371W, strain rom2, hits give low values 1.02 | S. cerevisiae deletion strains, locus YLR384C, strain iki3, hits give low values 1.01 | S. cerevisiae deletion strains, locus YLR418C, strain cdc73, hits give low values 1.01 | S. cerevisiae deletion strains, locus YML016C, strain PPZ1, hits give low values 1 | S. cerevisiae deletion strains, locus YML032C, strain rad52, hits give low values 0.994 | S. cerevisiae deletion strains, locus YML120C, strain ndi1, hits give low values 1.02 | S. cerevisiae deletion strains, locus YML124C, strain tub3, hits give low values 1.01 | S. cerevisiae deletion strains, locus YMR058W, strain fet3, hits give low values 1.02 | S. cerevisiae deletion strains, locus YMR078C, strain ctf18, hits give low values 1.02 | S. cerevisiae deletion strains, locus YMR125W, strain sto1, hits give low values 0.995 | S. cerevisiae deletion strains, locus YMR129W, hits give low values 1.01 | S. cerevisiae deletion strains, locus YMR205C, strain PFK2, hits give low values 1.04 | S. cerevisiae deletion strains, locus YMR223W, strain ubp8, hits give low values 1.03 | S. cerevisiae deletion strains, locus YMR231W, strain pep5, hits give low values 1 | S. cerevisiae deletion strains, locus YMR263W, strain SAP30, hits give low values 1 | S. cerevisiae deletion strains, locus YMR307W, strain GAS1, hits give low values 1.02 | S. cerevisiae deletion strains, locus YNL067W, strain RPL9B, hits give low values 0.988 | S. cerevisiae deletion strains, locus YNL071W, strain lat1, hits give low values 1.01 | S. cerevisiae deletion strains, locus YNL153C, strain GIM3, hits give low values 0.969 | S. cerevisiae deletion strains, locus YNL175C, strain NOP13, hits give low values 0.977 | S. cerevisiae deletion strains, locus YNL183C, strain NPR1, hits give low values 0.929 | S. cerevisiae deletion strains, locus YNL197C, strain WHI3, hits give low values 0.984 | S. cerevisiae deletion strains, locus YNL209W, strain ssb2, hits give low values 0.994 | S. cerevisiae deletion strains, locus YNL224C, strain SQS1, hits give low values 0.998 | S. cerevisiae deletion strains, locus YNL233W, strain BNI4, hits give low values 0.981 | S. cerevisiae deletion strains, locus YNL248C, strain rpa49, hits give low values 1.03 | S. cerevisiae deletion strains, locus YNL250W, strain rad50, hits give low values 1.02 | S. cerevisiae deletion strains, locus YNL271C, strain bni1, hits give low values 1.01 | S. cerevisiae deletion strains, locus YNL298W, strain CLA4, hits give low values 1.01 | S. cerevisiae deletion strains, locus YNL307C, strain MCK1, hits give low values 1.02 | S. cerevisiae deletion strains, locus YNL322C, strain KRE1 (second series), hits give low values 1.01 | S. cerevisiae deletion strains, locus YNR049C, strain mso1, hits give low values 1.02 | S. cerevisiae deletion strains, locus YNR052C, strain pop2, hits give low values 1.02 | S. cerevisiae deletion strains, locus YOL006C, strain TOP1, hits give low values 0.997 | S. cerevisiae deletion strains, locus YOL012C, strain htz1 0.779 | S. cerevisiae deletion strains, locus YOL147C, strain pex11, hits give low values 1.01 | S. cerevisiae deletion strains, locus YOR001W, strain rrp6, hits give low values 1.02 | S. cerevisiae deletion strains, locus YOR061W, strain CKA2, hits give low values 1.01 | S. cerevisiae deletion strains, locus YOR069W, strain VPS5, hits give low values 1.01 | S. cerevisiae deletion strains, locus YOR070C, strain gyp1, hits give low values 1 | S. cerevisiae deletion strains, locus YOR080W, strain dia2, hits give low values 1.02 | S. cerevisiae deletion strains, locus YOR083W, strain WHI5 (second series), hits give low values 0.983 | S. cerevisiae deletion strains, locus YOR083W, strain WHI5, hits give low values 0.989 | S. cerevisiae deletion strains, locus YOR106W, strain vam3, hits give low values 1.03 | S. cerevisiae deletion strains, locus YOR136W, strain idh2, hits give low values 1.01 | S. cerevisiae deletion strains, locus YOR144C, strain elg1, hits give low values 1.01 | S. cerevisiae deletion strains, locus YOR184W, strain ser1, hits give low values 1.01 | S. cerevisiae deletion strains, locus YOR231W, strain MKK1, hits give low values 0.986 | S. cerevisiae deletion strains, locus YOR265W, strain rbl2, hits give low values 1.01 | S. cerevisiae deletion strains, locus YOR270C, strain vph1, hits give low values 1.04 | S. cerevisiae deletion strains, locus YOR290C, strain snf2, hits give low values 0.99 | S. cerevisiae deletion strains, locus YOR316C, strain cot1, hits give low values 1.02 | S. cerevisiae deletion strains, locus YPL051W, strain arl3, hits give low values 1.01 | S. cerevisiae deletion strains, locus YPL055C, strain LGE1, hits give low values 0.96 and 0.983 | S. cerevisiae deletion strains, locus YPL078C, strain atp4, hits give low values 1.03 | S. cerevisiae deletion strains, locus YPL106C, strain sse1, hits give low values 0.969 | S. cerevisiae deletion strains, locus YPL240C, strain hsp82, hits give low values 1 | S. cerevisiae deletion strains, locus YPL241C, strain CIN2, hits give low values 1.01 and 0.99 | S. cerevisiae deletion strains, locus YPL256C, strain CLN2, hits give low values 0.974 | S. cerevisiae deletion strains, locus YPR119W, strain clb2, hits give low values 1.01 | S. cerevisiae deletion strains, locus YPR141C, strain kar3, hits give low values 1.02 | S. cerevisiae deletion strains, locus YPR163C, strain tif3, hits give low values 1.01 | S. cerevisiae deletion strains, locus YPR167C, strain met16, hits give low values 1.01 | S. cerevisiae deletion strains, strain wtn01, hits give low values 1.02 | S. cerevisiae strains, strain wild type, hits give low values 1
